In all, about 94,000 compounds went through this assay and about 6,200 (6.6%) were called active. Where a call stands in place of a potency, no number is given. Inconclusive results (about 31%) are left out. Calls come from the whole dose curve; as a rule, active = well fitted inhibition curve with a large enough effect; inconclusive = small, poorly fitted or top-dose-only effect; inactive = flat fitted curve, though single readings scatter. For the sample, actives were picked, then their nearest neighbours and some compounds at random.
Assay: Cytotoxic Profiling in HEK 293 Cell Line of Diverse Libraries Using Quantitative High-Throughput Screening; note: nearly all actives have a fitted effect of over 60% in size
Details: HEK 293 viability, ATP luminescence (CellTiter-Glo), 48-72 h; series mostly up to 115 µM
Outline: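 250 HEK 293 cells/well; compound by pintool; incubated 48 or 72 hr at 37 degree Celsius; CellTiter-Glo added, 10 min RT, luminescence imaged.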
Potency is the fitted concentration of half-maximal effect.

SMILES	Potency
Cc1nn(-c2ccccc2)c2c1C(C)N(C1CCCN(C(=O)c3ccccn3)C1)C2=O (configuration not stated)	inactive
CC1CCN(C(=O)c2ccccc2OCC2CCCN(Cc3cncs3)C2)CC1 (configuration not stated)	inactive
COc1ccc2[nH]c3c(c2c1)CCNC31CCN(C(=O)Cn2ccnc2)CC1	inactive
CCOC(=O)C1(Cc2ccc(F)cc2F)CCCN(Cc2cccc(OC)c2O)C1 (configuration not stated)	39.8 µM (active)
COc1cc(=O)n2c(c1C(=O)Nc1cc(C)ccc1C)CCCC2	inactive
CC(=O)N1CC2(CCN(CCCn3ccnc3C)CC2)CC1C(=O)O (configuration not stated)	inactive
CCc1nc(-c2c3n(c(=O)n(CC(=O)Nc4ccc(C)cc4)c2=O)CCCCC3)no1	inactive
CCCc1noc(-c2ccn3c(CNC(=O)c4ccc(N(C)C)cc4)nnc3c2)n1	inactive
NC(=O)c1cccnc1OC1CCN(Cc2cccnc2)CC1	inactive
Cn1ncc2c(C(=O)NCc3ccc(F)cc3)cc(-c3cccc(C(F)(F)F)c3)nc21	inactive
O=c1[nH]c(N2CCOCC2)nc2c1CCN(Cc1cccc(F)c1)CC2	inactive
CCn1ccc(C(=O)N2CCCN(S(=O)(=O)c3ccccc3)CCC(=O)NCC2)n1	inactive
Cc1noc(C)c1-c1cc(-c2ccccc2Oc2ccccc2)cn2cncc12	79.4 µM (active)
Cn1ncc2c(C(=O)N3CCN(c4ncccn4)CC3)cc(-c3ccc(C(F)(F)F)cc3)nc21	50.1 µM (active)
CCS(=O)(=O)N1CC(F)(F)C[C@H]1c1nc(C2CC2)no1	inactive
COc1ccccc1-c1[nH]nc2ncc(C(=O)N3CCN(Cc4ccccc4)CC3)nc12	100 µM (active)
c1cncc(-c2cnc([C@@H]3COCCN3Cc3cnc4ccccc4c3)[nH]2)c1	inactive
CCN1c2cc(C(=O)Nc3ccc(SC)cc3)ccc2C(=O)N2CCCCCC21 (configuration not stated)	22.4 µM (active)
COc1ccccc1C(=O)N1CCC2(C1)C(=NC1CCCC1)NC(=O)N2c1cccnc1 (configuration not stated)	inactive
COCC(=O)N[C@@H]1CN(Cc2ccccc2OC(C)C)C[C@H]1CO	inactive
Cc1ccc(-c2cc(C(=O)N3CCOCC3)c3cnn(C)c3n2)c(C)c1	inactive

SMILES	Potency
O=c1[nH]c(C2CCN(Cc3ccc(F)cc3)CC2)nn1Cc1ccccc1	inactive
COC(=O)[C@H](CC1CCCCC1)NC(=O)[C@@H]1CN(C(=O)c2ccc(N(C)C)cc2)CCN1C(C)=O	inactive
Cc1ccc(S(=O)(=O)N2CC[C@H](c3nnc(-c4ccccc4)o3)C2)cc1	inactive
CN(C(=O)NCc1ccccc1)C1CCc2nn(CC3CC3)c(=O)n2CC1 (configuration not stated)	inactive
CC(C)c1noc(-c2cn(C3CCN(C(=O)c4ccc(N(C)C)cc4)C3)nn2)n1 (configuration not stated)	31.6 µM (active)
O=C(Cn1ccn2nc(-c3ccc(F)cc3)c(CO)c2c1=O)Nc1ccc(F)cc1F	inactive
CN(C)C[C@@H]1CN(S(C)(=O)=O)C[C@H]1NC(=O)c1ccc(C#N)cc1	inactive
COc1ccc(CN2CCC3(Cc4ccccc4CNC3=O)C2)cc1OC (configuration not stated)	inactive
CCOc1ccccc1CN1CCCOCCNC(=O)CC1	inactive
CCn1cc(S(=O)(=O)N2CCc3nn(CC4CC4)c(=O)n3CC2)cn1	inactive
COc1ccc(C(=O)N2CCC([C@@H]3CNC[C@H]3CO)CC2)cc1OC	inactive
O=C1Nc2ccccc2CC12CCN(CC1CC1)C2 (configuration not stated)	inactive
COc1ccccc1C(=O)N1CCC2(CC1)CC(=O)c1ccccc1O2	112 µM (active)
CN1[C@@H](CCC(=O)N2CCN(c3ccccn3)CC2)CNC(=O)[C@@H]2[C@H]1CCN2Cc1csnn1	inactive
CCn1ccc(C(=O)N2C[C@@H](F)C[C@H]2C(=O)N2CCCCC2)n1	inactive
CC[C@H]1CN(S(C)(=O)=O)CC[C@H]1CC(=O)NCc1cccc2ccccc12	inactive
Cc1ccc(C(=O)N2CCCC(C(=O)NCc3ccccc3)CCNC(=O)CC2)s1 (configuration not stated)	inactive
CCCS(=O)(=O)N1CCC(Nc2nccnc2OCC)CC1	inactive
C=CCNC(=O)c1cn2c(n1)CN(C(=O)c1ccccc1F)CC2	inactive
COc1ccc(NC(=O)N2C[C@@H](F)C[C@H]2C(=O)N2CCCCC2)c(C)c1	inactive
O=C(Nc1ccc(-c2nnc3n2CCCC3)cc1)c1ccccn1	inactive

SMILES	Potency
COCC(=O)N1CCCN(Cc2ccncc2)C(c2ccccc2)CC(=O)NCC1 (configuration not stated)	inactive
O=C(c1ccccn1)N1CCCC(c2nc(CCOCC3CCOCC3)no2)C1 (configuration not stated)	inactive
CCn1c(C2CCCNC2)nn(Cc2ccc(C(=O)NC)o2)c1=O (configuration not stated)	inactive
CCCN(CC1CCOC1)C(=O)Nc1cc(C)ccc1OC (configuration not stated)	inactive
CC(C)(CC(=O)O)CC(=O)N[C@H]1CO[C@H]2[C@@H]1OC[C@@H]2Nc1nccc(-c2ccc3c(c2)OCO3)n1	inactive
CCCC(NC(C)=O)C(=O)Nc1cccc(NC(=O)Cc2ccccc2)c1 (configuration not stated)	inactive
CC1(c2cccnc2)N(Cc2ccccc2)C(=O)OC12CCN(C(=O)c1cccc(Cl)c1)CC2 (configuration not stated)	inactive
CNC(=O)[C@@H]1CN(Cc2ccncc2)C[C@H]1COC	inactive
CNC(=O)c1cc(C2CC2)nc2onc(C3CCN(C(=O)Nc4ccccc4)C3)c12 (configuration not stated)	inactive
O=C(c1cnccn1)N1CCC2(COc3ncccc3[S+](=O)([O-])N2)C1 (configuration not stated)	inactive
COc1ccc(NC(=O)c2cc3c(N(C)Cc4ccccc4)nc(C)cn3n2)cc1F	inactive
O=C(NC1CCCN(c2nc3ncccc3o2)C1)c1ccc(F)cc1 (configuration not stated)	inactive
c1ccc(-n2cnnc2CC2CCN(Cc3ccc(-c4ccn[nH]4)o3)CC2)cc1	inactive
COc1cccc(-c2cc(C(=O)Nc3cccc(Cl)c3)c3cnn(C)c3n2)c1	39.8 µM (active)
C[C@H]1[C@@H]2[C@H]3OC(=O)[C@@H](C)[C@@H]3CC[C@@]2(C)CC[C@@H]1NC(=O)Cc1ccccc1	100 µM (active)
Cc1nc(C)c(C(=O)N2CCCN(S(=O)(=O)c3ccccc3)CCC(=O)NCC2)s1	inactive
CCc1nc2c(=O)n(CC(=O)NCc3cc(C)ccc3C)nc(C)c2s1	inactive
CC1(C)[C@H](Cc2cc(CCO)on2)C[C@@H]1NCC1CC1	inactive
Cc1cnc(C(=O)NC2C[C@H]3CC[C@@H](C2)N3C(=O)c2cc(C)n(C)n2)cn1 (some centres not stated)	inactive
CCOC(=O)[C@@H]1[C@@H](OC)C(=O)N(Cc2ccccc2)C12CCN(C(=O)c1ccc(F)cc1)CC2	inactive

From PubChem BioAssay AID1345083 (National Center for Advancing Translational Sciences (NCATS), 2018)
